# From PubChem BioAssay
# mHTT CaM bind – mutant huntingtin-calmodulin interaction inhibitors – biochemical, AlphaScreen, primary screen; inhibition, % at 15 µM; P42858; AlphaScreen His-mHTT/GST-CaM binding, luminescence; 190,000 tested, 3.6% active
# Pf apPOL inh – Pf-apPOL inhibitors, biochemical, fluorescence. Plasmodium falciparum apicoplast DNA polymerase (apPOL). Recombinant Pf-apPOL, molecular beacon fluorescence, 1.5 h. inhibition, % at 10 µM. 210,000 tested, 0.25% active
# Hits are given with their value; . = inactive; / = no result given; ! = repeats disagree. This is one part of a sample in which hits are shown more often than they occur. No stated cut-off is given here; in the data, active means inhibition above about 50%; inactive means the rest.
SMILES,mHTT CaM bind,Pf apPOL inh
O=C(c1ccc(C(=O)N2CCN(c3ccccc3)CC2)s1)N1CCN(c2ccccc2)CC1,.,.
CCOc1ccccc1NC(=O)c1ccc(C)c(Cl)c1,.,.
Cc1ccn2c(NC(=O)C3CCCC3)c(-c3ccccc3)nc2c1,.,.
CCN1CCN(C(=O)C2CCN(c3nc4ccc(-c5ccccc5)nc4s3)CC2)CC1,.,.
Cc1ccccc1OCC(=O)O,.,.
COc1ccc(NC(=O)N2CCc3c(nc4cc(-c5ccccc5)[nH]n4c3=O)C2)c(OC)c1,52,.
COc1cccc(N2CCN(C(=O)CCc3ccccc3)C(C)C2=O)c1 (centres undefined),.,.
C#CCOc1c(Br)cc(/C=C2\C(=O)ON=C2C)cc1OCC,.,.
Cn1c2ccccc2c2c(C(=O)N3CCN(c4ccccn4)CC3)cn(C3CCCCC3)c(=O)c21,.,.
COc1cc(O)c(C(CC(=O)N2CCCC2)c2ccc3c(c2)OCO3)c(OC)c1 (centres undefined),.,.
CC(=O)NC(c1ccc(N(C)C)cc1)c1cc(Cl)c2cccnc2c1O (centres undefined),96,.
COc1ccc(-c2cc3c(c4c2ccn4C)C2CCC3C2)cc1F (centres undefined),.,.
COc1ccc2nc(SC(=O)c3ccccc3Cl)nc(C)c2c1,99.0,.
COc1ccc(C2Oc3ccccc3C3=C2C(c2cccs2)n2ncnc2N3)cc1OC (centres undefined),56,.
Cc1cc(Cl)ccc1OC(C)C(=O)Nc1nc(C)c(C)s1 (centres undefined),.,.
O=C(CCNC(=O)c1ccccc1F)NCc1cccnc1,.,.
CC(C)(C)C1CCc2c(sc3c2C(=O)NC(c2ccccc2)N3)C1 (centres undefined),.,.
COc1ccc(OC)c(N2C=C(C#N)S(=O)(=O)c3cc(F)ccc32)c1,.,.
Cc1ccc(CNC(=O)C2(C)CCCN(C(=O)c3cccc(C)c3)C2)cc1 (centres undefined),.,.
CCCN1C(=O)Cc2cc(C(=O)N3CCN(c4ccc(F)cc4)CC3)ccc21,51,.
COc1ccc(C2CC(c3c(-c4ccccc4)c4cc(Br)ccc4[nH]c3=O)=NO2)cc1 (centres undefined),.,.
COc1ccc(O)c(C(=O)C=Cc2ccc3c(c2)OCCO3)c1,60.9,.
Cc1ccc(-c2cc(-c3ccc(F)cc3)c(C#N)c(N)n2)o1,88,.
O=S(=O)(Nc1ccc2c(c1)OC1(CCCC1)O2)c1ccc2c(c1)Cc1ccccc1-2,63,/
O=C(CSc1ccccc1)Nc1ccn(-c2ccccc2)n1,.,.
SMILES,mHTT CaM bind,Pf apPOL inh
CCc1cc(-c2n[nH]c(C)c2-c2nc3ccccc3s2)c(O)cc1OC,98,.
COc1ccccc1NC(=O)CN(c1ccc(OC)c(OC)c1)S(C)(=O)=O,.,.
O=C1C(=CC=Cc2ccccc2)Oc2c1ccc(O)c2CN1CCOCC1,62.2,.
O=C1c2ccccc2-c2onc3c(N4CCOCC4)cc(Nc4cccc(F)c4)c1c23,.,.
COc1ccc(N(CC(N)=O)S(=O)(=O)c2ccccc2)cc1OC,.,.
Cc1cc(O)c2c(c1)OC(=Cc1cccc(Br)c1)C2=O,56,.
CN(C)c1ccc(C2CC(c3ccccc3)=NN2C(=O)c2ccc(F)cc2)cc1[N+](=O)[O-] (centres undefined),55.0,.
CC1CCC(NC(=O)C2c3ccccc3C(=O)N2Cc2ccc(F)cc2)CC1 (centres undefined),52,.
C#CCN1C(=O)S/C(=C\c2cn(CC(=O)N3CCOCC3)c3ccccc23)C1=O,75.0,.
CCC1(CC)OC(c2c([N+](=O)[O-])cc([N+](=O)[O-])cc2[N+](=O)[O-])Nc2ccccc21 (centres undefined),79,.
Cc1nc(C(F)(F)F)ccc1-c1nnc(SCC(=O)c2cccs2)o1,/,.
Cc1nnc(NC(=O)c2ccc(S(=O)(=O)N(Cc3ccco3)C3CC3)o2)s1,.,.
O=C1Nc2ccc(Br)cc2/C1=C/c1ccccc1F,.,.
COc1ccc(S(N)(=O)=O)cc1,.,.
CCN1CCc2c(sc(NC(=O)Nc3ccc(Cl)c(Cl)c3)c2C(N)=O)C1,85,.
Cc1oc(C2CCN(C(=O)NCc3ccco3)CC2)nc1C(=O)N1CCCCC1,.,.
COc1ccc2c(c1)c(CN1CCC(C(=O)NC(C)c3ccccc3)CC1)cn2C (centres undefined),.,.
C(=Nc1c2ccccc2nc2ccccc12)c1ccco1,56,/
CN(CCCNC(=O)C1CCc2nc(N3CCOCC3)ncc2C1)c1ccccc1 (centres undefined),.,.
COc1ccc(Br)cc1/C=C1/N=C(c2cc([N+](=O)[O-])ccc2OC)OC1=O,.,.
CCOc1ccc(CCNC(=O)Cn2nnc(-c3ccc(OC)cc3)n2)cc1OCC,76,.
Cc1cccc(-c2noc(C3CCN(CC(=O)Nc4ccccc4)CC3)n2)c1,.,.
Cc1noc(C)c1C1CCCN1C(=O)Nc1ccc2c(c1)OCO2 (centres undefined),.,.
O=[N+]([O-])c1ccc(C=Nc2ccc(Cl)c([N+](=O)[O-])c2)o1,.,/
Cc1cccc(-c2nc(C3CCN(C(=O)Cc4cccc(F)c4)CC3)no2)c1,.,.
SMILES,mHTT CaM bind,Pf apPOL inh
COc1ccc(NC(=O)C2CC(=O)NC(=Nc3ccc(C)c(C)c3)S2)cc1 (centres undefined),.,.
CCN(Cc1ccccc1)c1cc2c(c3c1ccn3C)C1CCC2O1 (centres undefined),.,.
O=C(O)CCCC(=O)Nc1nccs1,.,.
COc1cc2c(cc1N)OCO2,54.3,/
Cc1ccc(-n2nc3c(c2NC(=O)CCC2CCCC2)CS(=O)(=O)C3)cc1,.,.
CCSc1ccccc1C(=O)Nc1nnc(-c2ccsc2)o1,84,.
Cc1ccnc(N2CCCC(C(=O)NCCN3CCCCC3)C2)n1 (centres undefined),.,.
CC(C)NC(=O)C1CCN(c2cncnc2N2CCOCC2)CC1,.,.
CN(C)c1ccc(CN2CCc3nc(Nc4ccc5c(c4)OCCO5)ncc3C2)cc1,.,.
CNc1ncnc2c1C(c1ccc([N+](=O)[O-])cc1)c1c(NC)ncnc1O2,52,.
CN(C)c1cccc(C(=O)N2CCC(CCOCc3ccccc3F)CC2)c1,57,.
COC(=O)c1ccc(NC(=O)C(=O)NCc2ccc3c(c2)OCO3)cc1,.,.
COc1ccccc1NC(=O)N1CCc2cn(C)c3cccc(c23)C1,51,.
CC(=O)N1CCc2ccccc2C1C(=O)N1CCN(c2cccc(Cl)c2)CC1 (centres undefined),78,.
CC(C)n1cc2cc(C(=O)NCc3ccc(Cl)cc3)sc2c1,73.0,.
Cc1ccnc(N2CCCC(C(=O)NCCN3CCN(c4cccc(Cl)c4)CC3)C2)n1 (centres undefined),.,.
Cc1cccc(NC(=O)COc2ccc(Cl)c(C)c2)n1,.,.
Cc1cn2cc(-c3ccc(I)cc3)nc2s1,.,.
COc1cc(C2Nc3ccccc3C(=O)N2c2ccc(Cl)cc2)cc(OC)c1OC (centres undefined),.,.
COc1ccccc1C1=NOC(C(=O)N(C)C2CCCCC2)C1 (centres undefined),.,.
OC(COc1ccc(C23CC4CC(CC(C4)C2)C3)cc1)CN1CCOCC1 (centres undefined),.,.
Cc1ccc(O)c(-c2cc(-c3ccccc3)n[nH]2)c1,74,.
CCOc1ccccc1OCCOc1ccccc1C(C)=O,.,.
COc1cccc(-n2c(N3CCC(C(=O)NCC(C)C)CC3)nc3ccsc3c2=O)c1,.,.
FC(F)(F)c1cccc(-c2noc(Cc3nnc(-c4ccccc4)o3)n2)c1,.,.
CCCc1nc2cccnc2n1C1CCN(S(=O)(=O)CCC)C1 (centres undefined),.,.
